What is called inhibition is the relative decrease from the control value, in per cent.

Results on 14 compounds are retold here after PubChem BioAssay.

A short description of test [1]: inhibitors of TNFa-induced NFkB p65 translocation, primary screen, imaging, HUVEC, MLSMR starter and 10KST1 sets (AID 438;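 active means inhibition above 20% together with a positive visual image hit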;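 further: compound added about 3h40 before a 20 min TNFalpha stimulation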;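 on inhibition: signal is the nuclear over cytoplasmic p65 intensity ratio per well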). As to conditions: HUVEC TNFa-induced p65 nuclear translocation; cell count: measured here: nuclei count (cytotoxicity indicator), at 2.08 µM; inhibition: at 2 µM, stronger effect = higher value, 0% TNFa-plus-vehicle, 100% no-TNFa wells.
A short description of test [2]: inhibitors of mutant huntingtin aggregation, primary screen, imaging, exon1htt(103Q)mCFP cells, high-content imaging (AID 483;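 active means visual image review flags a hit and inhibition of aggregation exceeds 20%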;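 further: compound exposure lasted 3 days before fixation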;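 on nuclei count: percent of the per-plate median nuclei count of sample wells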). The conditions noted are these: exon1htt(103Q)mCFP cell line, aggregate imaging, at 2 µM; inhibition of aggregation: stronger effect = higher value; nuclei count: measured here: cell count, toxicity.
Test [3] can be described thus: inhibitors of E-selectin induction by TNFa, primary screen, imaging, HUVEC, immunofluorescence, MLSMR starter and 10KST1 sets (AID 487;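 active means visually confirmed hit in the image check and inhibition above 20%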;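 on inhibition: signal is fraction of cell area covered by stained E-selectin grains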;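 on nuclei count: 100% = median nuclei count of all wells on the same plate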). The conditions noted are these: HUVEC TNFalpha-induced E-selectin immunofluorescence imaging, at 2 µM; inhibition: stronger effect = higher value; nuclei count: measured here: cell number, toxicity.
The target of test [4] is Voltage-gated potassium channel subunit beta-2 (Rattus norvegicus) (UniProt P62483). The test can be described thus: KvBeta enzyme negative modulators, primary screen, biochemical, NADPH fluorescence (AID 622).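 Further: slope of raw intensity against log time taken from 70 to 1610 s.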 As to conditions: recombinant KvBeta, 4-cyanobenzaldehyde reduction, at 10 µM, stronger effect = higher value.
Test [5] shares this target. The test can be described thus: KvBeta positive modulators, primary screen, biochemical, NADPH fluorescence (AID 623;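 active means NADPH fluorescence slope more negative than the mean of all samples by about 3 SD, 99.7% confidence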;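 further: fluorescence intensity change per second fitted from 20 to 320 s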). As to conditions: Recombinant KvBeta, NADPH fluorescence decrease slope, 10 min; at 10 µM; stronger effect = lower value.
Test [6] concerns the target Alpha-2C adrenergic receptor (Homo sapiens) (UniProt P18825). Kind of test: modulators of alpha2C/GIRK thallium flux, primary screen, cell-based, HEK293 alpha2C/GIRK1/2 (AID 624;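 active means fluorescence slope after compound addition differing from the mean of all screened samples at 99.7% confidence, in either direction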;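 further: slope of fluorescence ratio to pre-addition baseline per second over 15 to 24 s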). As to conditions: thallium flux BTC fluorescence, at 10 µM, actives lie on both sides.
The nature of test [7]: inhibitors of Sendai virus-induced IRF3 signaling, primary screen, TLR/RLR signaling modifier project, cell-based, Sendai virus stimulus, luciferase, 10K MLSCN set (AID 602276;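 active means inhibition at or above 50% at 10 µM; inactive means inhibition below 50%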;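 further: firefly luciferase from ISG56 promoter only with Renilla not read in this screen; 0% = Sendai virus plus DMSO and 100% = medium plus DMSO without virus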). As to conditions: HEK293 RL24 IRF3 luciferase reporter, at 10 µM, stronger effect = higher value. Background: A reporter such as luciferase makes a cellular process visible.
Test [8] is described as follows: inhibitors of poly I:C-induced TLR3 signaling, primary screen, cell-based, poly I:C stimulus, luciferase, 10K MLSCN set (AID 602277;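 active means inhibition of the reporter signal at or above 50%; inactive means inhibition below 50%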). As to conditions: HEK293-TLR3 RL24 IRF3 luciferase reporter, at 10 µM, stronger effect = higher value.

Active and inactive are the calls of the source.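 How the source made its calls, unless noted: active means fluorescence slope higher than the sample average by over 3 SD (cut at about -0.22 in these data, passing the limit was not always enough); inactive means the rest.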

Chain of Alpha-2C adrenergic receptor (Homo sapiens) (P18825 whole entry, looked up): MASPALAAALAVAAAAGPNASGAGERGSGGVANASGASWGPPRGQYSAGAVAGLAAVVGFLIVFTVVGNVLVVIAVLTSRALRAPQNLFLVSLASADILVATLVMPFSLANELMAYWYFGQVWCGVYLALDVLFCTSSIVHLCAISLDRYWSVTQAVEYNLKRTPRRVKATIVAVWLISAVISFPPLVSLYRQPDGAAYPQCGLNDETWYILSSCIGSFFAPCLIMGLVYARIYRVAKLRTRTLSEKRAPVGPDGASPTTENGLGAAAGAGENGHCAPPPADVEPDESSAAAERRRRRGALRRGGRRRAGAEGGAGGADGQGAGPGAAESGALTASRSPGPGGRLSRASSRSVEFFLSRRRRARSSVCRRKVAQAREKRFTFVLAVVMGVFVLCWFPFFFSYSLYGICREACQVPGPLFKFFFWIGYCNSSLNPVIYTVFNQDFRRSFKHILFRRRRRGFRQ
Chain of Voltage-gated potassium channel subunit beta-2 (Rattus norvegicus) (P62483 whole entry, looked up): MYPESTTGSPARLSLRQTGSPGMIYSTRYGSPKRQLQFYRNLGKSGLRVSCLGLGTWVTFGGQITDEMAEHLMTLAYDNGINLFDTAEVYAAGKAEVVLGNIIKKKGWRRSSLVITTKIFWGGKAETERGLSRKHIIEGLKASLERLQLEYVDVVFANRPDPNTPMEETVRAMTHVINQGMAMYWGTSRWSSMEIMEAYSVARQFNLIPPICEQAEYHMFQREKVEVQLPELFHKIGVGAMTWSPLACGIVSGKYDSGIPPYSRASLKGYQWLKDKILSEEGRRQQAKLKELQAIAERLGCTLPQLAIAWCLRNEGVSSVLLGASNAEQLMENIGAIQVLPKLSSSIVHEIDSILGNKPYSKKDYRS

In the case of `Cc1nc2ccccc2c2oc(C(=O)NCCN3CCCCC3C)cc12` (centres undefined), the cell count in test [1] came out at 558. For the same compound, the inhibition in test [1] was 5.4% (inactive); in test [3], -1.3% (inactive); in test [7] it was 7.56% (inactive); in test [8], 66.5% (active). In addition, the inhibition of aggregation in test [2] is 15.4% (inactive). The nuclei count in test [2] came out at 87.5%; in test [3], 120%. In addition, the fluorescence slope in test [4] was -0.614 (inactive). Besides, the NADPH fluorescence slope in test [5] was -3.9e-05 (inactive). In addition, in test [6], the slope is 0.00617 (inactive).
As for `COC(=O)CSc1cc(C)nc(NC(C)=O)n1`, the cell count in test [1] was 703. For the same compound, the inhibition was 11% (inactive) in test [1], -5.3% (inactive) in test [3], 6.12% (inactive) in test [7] and 17.7% (inactive) in test [8]. In addition, in test [2], the inhibition of aggregation is -16.4% (inactive). Moreover, the nuclei count worked out at 98.3% in test [2] and 110% in test [3]. Further, the fluorescence slope in test [4] was -0.586 (inactive). For the same compound, the NADPH fluorescence slope in test [5] is -4.5e-05 (inactive). In test [6], the slope was 0.0055 (inactive).
In the case of `O=C(Cc1cccs1)NCc1ccc(F)cc1`, the cell count in test [1] worked out at 458. In addition, the inhibition in test [1] was 2.4% (inactive); in test [3], 56.1% (active); in test [7], -18.8% (inactive); in test [8] it was -36.3% (inactive). Also, the inhibition of aggregation in test [2] was 10.1% (inactive). Further, the nuclei count turned out to be 107% in test [2] and 93.3% in test [3]. Moreover, in test [4], the fluorescence slope is -0.408 (inactive). In addition, in test [5], the NADPH fluorescence slope is -3.6e-06 (inactive). In addition, in test [6], the slope was 0.00459 (inactive).
`CCOC(=O)C1=C(C)NC(=O)NC1c1ccc(OCCO)c(OC)c1` (centres undefined): the cell count in test [1] turned out to be 634. For the same compound, the inhibition is -12.8% (inactive) in test [1], 30.3% (inactive) in test [3], -1.76% (inactive) in test [7] and 25.5% (inactive) in test [8]. Besides, in test [2], the inhibition of aggregation was -2.9% (inactive). Moreover, the values for the nuclei count in test [2] and in test [3] were 102% and 89.2%, respectively. The fluorescence slope in test [4] is -0.468 (inactive). Moreover, in test [5], the NADPH fluorescence slope was -4.3e-05 (inactive). Also, the slope in test [6] is 0.00652 (inactive).
In the case of `CC1CN=C(N(C(=O)Nc2ccccc2)c2ccc(S(=O)(=O)N3CCOCC3)cc2)S1` (centres undefined), in test [1], the cell count was determined as 476. In addition, the inhibition in test [1] is -4.8% (inactive); in test [3], -38.9% (inactive); in test [7], 3.57% (inactive); in test [8], 6.41% (inactive). For the same compound, in test [2], the inhibition of aggregation is 11.9% (inactive). Moreover, the nuclei count in test [2] was 95.4%; in test [3], 112%. Further, the fluorescence slope in test [4] is -0.356 (inactive). For the same compound, the NADPH fluorescence slope in test [5] was -5.2e-05 (inactive). In test [6], the slope was 0.00838 (inactive).
In the case of `COc1ccc(N2CCN(Cc3nc4ccccc4c(=O)[nH]3)CC2)cc1`, the cell count in test [1] is 683. The inhibition in test [1] is -4.7% (inactive); in test [3], -72.3% (inactive); in test [7], 10.6% (inactive); in test [8], -9.48% (inactive). Also, the inhibition of aggregation in test [2] was -13.4% (inactive). The nuclei count in test [2] came to 119%; in test [3] it was 112%. Moreover, the fluorescence slope in test [4] is -0.607 (inactive). In test [5], the NADPH fluorescence slope was -3.1e-07 (inactive). For the same compound, the slope in test [6] was 0.00376 (inactive).
Turning to `COc1cc2c(cc1OC)-c1nnc(-c3cccs3)n1C(C)(C)C2`, the cell count in test [1] was 814. Moreover, the inhibition is 1.2% (inactive) in test [1], -58.9% (inactive) in test [3], 6.77% (inactive) in test [7] and 18.5% (inactive) in test [8]. The inhibition of aggregation in test [2] was -30.2% (inactive). The results for the nuclei count in test [2] and in test [3] were 106% and 114%, respectively. In addition, the fluorescence slope in test [4] was -0.601 (inactive). The NADPH fluorescence slope in test [5] is -1.8e-05 (inactive). Further, in test [6], the slope is 0.00581 (inactive).
In the case of `COc1ccc(CCNC(=O)C2CC(=O)N(c3ccccc3)C2)cc1OC` (centres undefined), in test [1], the cell count came to 336. Moreover, the inhibition in test [1] is -2.5% (inactive); in test [3], 22.4% (inactive); in test [7] it was 16.9% (inactive); in test [8] it was 25.7% (inactive). Besides, in test [2], the inhibition of aggregation is -5.4% (inactive). Also, the nuclei count in test [2] came to 102%; in test [3] it was 109%. In test [4], the fluorescence slope is -0.452 (inactive). For the same compound, the NADPH fluorescence slope in test [5] is 8.4e-07 (inactive). For the same compound, the slope in test [6] is 0.00653 (inactive).
Take `O=C(NC1CC1)c1cccc(Nc2ccc(-c3ccc4c(c3)OCCO4)nn2)c1`: the cell count in test [1] was 336. Also, the inhibition in test [1] is -1.6% (inactive); in test [3], -177% (inactive); in test [7], -75.9% (inactive); in test [8], -132% (inactive). Besides, in test [2], the inhibition of aggregation is -55% (inactive). The nuclei count came to 106% in test [2] and 126% in test [3]. In test [4], the fluorescence slope is -0.358 (inactive). Besides, the NADPH fluorescence slope in test [5] is -2.6e-05 (inactive). In test [6], the slope is 0.00455 (inactive).
On to `CCN1C(=O)c2ccccc2S(=O)(=O)c2ccc(C(=O)NCc3cccnc3)cc21`, for which, in test [1], the cell count worked out at 804. The inhibition in test [1] is -6.4% (inactive); in test [3], -50.1% (inactive); in test [7] it was -13.6% (inactive); in test [8], 1.79% (inactive). Besides, in test [2], the inhibition of aggregation is -35.7% (inactive). Besides, the nuclei count in test [2] was found to be 107%; in test [3], 129%. For the same compound, the fluorescence slope in test [4] is -0.569 (inactive). The NADPH fluorescence slope in test [5] is -4.8e-05 (inactive). The slope in test [6] was 0.00634 (inactive).
Take `CCOc1ccc2c(c1)c1nnc(SCC(=O)N3CCC(C)CC3)nc1n2C`: in test [1], the cell count turned out to be 432. Also, the inhibition in test [1] was -0.2% (inactive); in test [3], -30.2% (inactive); in test [7], -10.6% (inactive); in test [8] it was -29.5% (inactive). Also, the inhibition of aggregation in test [2] was 0.1% (inactive). In addition, the nuclei count in test [2] was found to be 99.9%; in test [3], 114%. Further, the fluorescence slope in test [4] was -0.326 (inactive). The NADPH fluorescence slope in test [5] was -5.2e-05 (inactive). Moreover, in test [6], the slope is 0.00371 (inactive).
In the case of `CCOC(=O)c1ccccc1NC(=O)CSc1nccn1C`, in test [1], the cell count amounted to 436. Moreover, the inhibition in test [1] was 9.7% (inactive); in test [3], -32.6% (inactive); in test [7], 8.57% (inactive); in test [8], 19.3% (inactive). In addition, the inhibition of aggregation in test [2] was -23.9% (inactive). Moreover, the nuclei count in test [2] and in test [3] was 108% throughout. For the same compound, the fluorescence slope in test [4] is -0.465 (inactive). Further, the NADPH fluorescence slope in test [5] was -0.000118 (inactive). For the same compound, the slope in test [6] was 0.00604 (inactive).
On to `Cc1cc2ccccn2c1C(=O)c1ccncc1`, for which, in test [1], the cell count stood at 602. Further, the inhibition in test [1] is -0.6% (inactive); in test [3], -1.7% (inactive); in test [7] it was 11% (inactive); in test [8], -0.108% (inactive). The inhibition of aggregation in test [2] was 11.7% (inactive). Besides, the nuclei count in test [2] came to 77.4%; in test [3], 111%. Besides, the fluorescence slope in test [4] is -0.62 (inactive). Besides, the NADPH fluorescence slope in test [5] is 9.9e-07 (inactive). Moreover, the slope in test [6] was 0.00577 (inactive).
With `CN(C(=O)COc1cc(=O)n(C)c2ccccc12)c1ccc(Br)cc1`, the cell count in test [1] worked out at 389. Also, the inhibition in test [1] is 71.5% (active); in test [3] it was -178% (inactive); in test [7], 6.78% (inactive); in test [8], 45.9% (inactive). Further, the inhibition of aggregation in test [2] is 2.9% (inactive). The nuclei count amounted to 104% in test [2] and 142% in test [3]. The fluorescence slope in test [4] is -0.513 (inactive). For the same compound, the NADPH fluorescence slope in test [5] is -1.3e-05 (inactive). Further, the slope in test [6] is 0.00662 (inactive).
